# In the library only some 1.2% were active in any assay of this set; here they are far more common.
# Mito fusion yeast – mitochondrial division inhibition or fusion activation | AID 485298 | Potency, µM (series often up to 46.1 µM), actives largely listed as activators | S. cerevisiae fusion-defective mutant growth rescue, CellTiterGlo 48 h | 320,000 compounds, 0.23% hits; also: nearly all actives have a fitted effect of over 45% in size
#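 Read-out: ATP-based luminescence (CellTiterGlo, 10 min ambient) reporting growth of fusion-defective ts yeast after 48 hours at 37C on glycerol/ethanol YPEG medium in the presence of compound.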
# B2AR arrestin – recruits beta-arrestin to the human beta2-adrenergic receptor. P07550. beta-arrestin recruitment to beta2AR, cell-based reporter. 330,000 compounds, 0.02% hits. Potency, µM (doses to about 46.1 µM), usual class: activators. AID 492947; also: nearly all actives have a fitted effect of over 65% in size
# Target sequence (P07550 whole entry, looked up): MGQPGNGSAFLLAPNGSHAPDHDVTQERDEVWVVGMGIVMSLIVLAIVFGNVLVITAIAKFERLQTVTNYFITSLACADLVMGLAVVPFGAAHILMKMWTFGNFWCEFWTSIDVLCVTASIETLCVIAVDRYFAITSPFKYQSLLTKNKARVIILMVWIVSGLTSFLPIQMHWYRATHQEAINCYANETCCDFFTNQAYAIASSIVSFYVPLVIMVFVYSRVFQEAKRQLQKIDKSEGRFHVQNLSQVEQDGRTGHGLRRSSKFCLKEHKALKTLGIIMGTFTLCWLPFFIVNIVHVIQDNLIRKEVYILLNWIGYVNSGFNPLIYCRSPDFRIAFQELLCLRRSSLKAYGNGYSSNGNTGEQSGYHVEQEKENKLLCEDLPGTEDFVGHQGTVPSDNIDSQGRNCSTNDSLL
# BRCA1 expr act – activators of BRCA1 expression; MCF7-BRCA1-FFLuc reporter, luminescence, 48 h; response scale: scaled: vehicle 0%, 10 µM genistein 100%; Potency, µM (highest dose often 46.1 µM), hits mostly activators; 380,000 compounds, 1.1% hits; also: nearly all actives have a fitted effect of over 80% in size
#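 First, MCF7-BRCA1-FFLuc cells (2000/well) attach for 2 h; next, compounds are pin-added and incubated 48 h at 37 °C; finally, luciferase reagent is added and luminescence read after 15 min.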
# ERG Ets-DNA blk – ERG Ets/DNA interaction inhibition; fluorescence polarization, His-ERG Ets domain / labelled DNA; Potency, µM (top dose mostly 76.9 µM), most hits filed as inhibitors; 370,000 compounds, 0.028% hits; AID 624246; active = well fitted inhibition curve with a large enough effect in the polarisation, with a control signal flat; inconclusive = small, poorly fitted or top-dose-only effect, or effect the other way, or a change in a side signal; inactive = no such curve, though single readings can be large or run the other way; the % refers to the polarisation;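 also: polarization taken with two DNA probes labelled with fluorescein and Texas red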
#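 His-tagged ERG Ets domain (1 uM in the protein solution; 300mM KCl, 50mM Tris-HCl, 1mM EDTA, 1mM DTT, pH 7.5) received compound, then a probe mix of 5 nM fluorescein-DNA and 100nM Texas-615-DNA. Fluorescence polarization was read for both dyes.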
# A number is an active result; i = inactive; ? = inconclusive; nt = not tested or not shown. Unless noted, calls follow the shape of the dose curve; as a rule, active = well fitted curve in the direction sought with a large enough effect; inconclusive = small, poorly fitted or top-dose-only effect, or another doubt; inactive = no such curve, though single readings can be large; an effect the other way counts as inactive or inconclusive.
SMILES,Mito fusion yeast,B2AR arrestin,BRCA1 expr act,ERG Ets-DNA blk
Cc1ccc(-c2csc(NC(=O)COC(=O)c3cccc(S(=O)(=O)N4CCOCC4)c3)n2)cc1,i,i,5µM,i
CCC(C(=O)Nc1cc(-c2nc3cccnc3s2)ccc1C)c1ccccc1 (stereo not drawn),nt,nt,nt,i
Cc1cc(OCc2cc(C(=O)N(C)CCc3cnn(C)c3)no2)cc(C)c1Cl,i,i,10µM,i
Nc1ccc(-c2nnn(Cc3ccccc3F)n2)cc1,i,i,11.2µM,i
S=C(Nc1ccc(Cl)cc1)NC1CCCCC1,i,i,i,i
CSc1ccc(CNC(=O)c2sc3ncnc(N(C)C4CCCCC4)c3c2C)cc1,nt,nt,nt,i
CCCCNC(=O)c1ccc(NC(=O)C2CCCO2)cc1 (stereo not drawn),i,i,i,i
Cn1cccc1-c1cc(C(=O)N/N=C/c2ccc(F)cc2)[nH]n1,i,i,i,i
Cc1ccc(CNC(=O)c2ccc[nH]2)cc1,i,i,i,i
COc1ccc(-c2nn(-c3ccccc3)cc2C2NC(=O)NC(C)=C2C(=O)OC(C)C)cc1Cl (stereo not drawn),nt,nt,i,i
O=C(NCCc1c[nH]c2ccccc12)c1ccc([N+](=O)[O-])cc1,i,i,?,i
CCN(c1ccc(NC(=O)COC(=O)c2cc3ccccc3oc2=O)cc1)C(C)C,i,i,i,i
COc1ccc2oc(=O)c(-c3csc(Nc4ccc(O)cc4)n3)cc2c1,15.8µM,i,i,?
O=C1c2ccccc2NC(c2ccccn2)N1c1ccc(Cl)cc1 (stereo not drawn),i,i,11µM,i
O=C(CCNC(=O)c1ccccc1Cl)Nc1ccc(Cl)c(C(F)(F)F)c1,35µM,i,i,i
Cc1ccc(C(=O)OCC(=O)N2CCOCC2)c(C)c1,i,i,i,i
COc1ccc(OC)c(Nc2ccc(Nc3cc(OC)ccc3OC)nn2)c1,i,i,i,i
Cc1ccc2c(CN3CCC(C)CC3)cc(=O)oc2c1,i,i,3.2µM,i
Cc1ccc(Nc2cc(C)nc(-c3ccccc3)n2)cc1,i,i,3.16µM,i
COC(=O)[C@H](CC(C)C)NC(=O)Cn1cnc(C(=O)Nc2ccc(C)c(C)c2)n1,nt,i,11µM,i
O=S(=O)(c1nccs1)N1CCN(c2nc(-c3cccs3)nc3ccccc23)CC1,nt,nt,i,nt
COc1ccc(CN2CCCN(CC(=O)Nc3cc(C)ccc3C)S2(=O)=O)cc1,nt,nt,nt,i
Cc1ccc(NC(=O)CN2CCCCCC2)c(Br)c1,i,i,11.2µM,i
Cc1cc(S(=O)(=O)Nc2cccnc2)c(C)s1,i,i,i,i
COc1ccccc1C(=O)N1CCC(c2c[nH]c3ccccc23)(c2c[nH]c3ccccc23)CC1,nt,nt,i,i
SMILES,Mito fusion yeast,B2AR arrestin,BRCA1 expr act,ERG Ets-DNA blk
CCOc1ccc2nc(N3CCCC(C(=O)NCC4CCCO4)C3)sc2c1 (stereo not drawn),i,i,10µM,i
COC(=O)c1cccc(NC(=O)c2ccc(OC)c(Cl)c2)c1,i,i,5µM,i
Cn1cnc2c(NCc3ccccc3)nc(Cl)nc21,nt,nt,i,nt
O=C(CSCc1ccccc1Cl)N1CCN(c2ccc(Cl)cc2)CC1,nt,nt,nt,i
Cc1cnc(C(=O)Nc2ccccc2F)cn1,i,i,5µM,i
CS(=O)(=O)N1CCc2cc(C(=O)OCC(=O)c3ccccc3)ccc21,i,i,10µM,i
Cc1ccc(CNc2ccc3c(c2)ncn3C(C)C)cc1,i,i,5µM,i
C/C(=N\OC(=O)c1ccccc1)c1cc(-c2ccc(Cl)cc2)no1,i,i,2.8µM,i
CCC(Sc1nnc(-c2ccc(OC)c(OC)c2)c(-c2ccc(OC)c(OC)c2)n1)C(=O)NC1CCCC1 (stereo not drawn),nt,nt,nt,i
C/C=N\NC(=O)CNC(=O)CNC(=O)c1ccccc1,i,i,i,35.5µM
CSc1ccc(/C=C2\C=Cc3ccc([N+](=O)[O-])cc32)cc1,nt,nt,i,nt
Nc1nc(SCc2ccccc2)c2ncn(C3CCCO3)c2n1 (stereo not drawn),nt,nt,8.91µM,i
CCOC(=O)N/N=C\C=C\c1ccc2c(c1)OCO2,i,i,4.5µM,i
CCn1c(=NC(=O)c2ccc(S(=O)(=O)N3CCCCC3)cc2)sc2cccc(OC)c21,nt,nt,i,i
COc1[nH]c(/N=C/c2ccccc2)c(C#N)c1C#N,i,i,i,32µM
Clc1ccc(OCc2cc(-c3ccccc3)no2)cc1Cl,i,i,14.1µM,nt
COc1ccccc1C1CCN(Cc2ccc(C)cc2)CC1,i,i,i,31.6µM
COc1ccc2c(Sc3ccccc3)c(C(=O)NCc3cc(Br)ccc3OC)[nH]c2c1,nt,nt,nt,i
CN1CCN(CCC(=O)Nc2ccc(OCc3ccccc3)cc2)CC1,i,i,11µM,i
C=CCNC(=O)c1cnn2c1NC(=C)C=C2C,nt,nt,i,nt
CC(=O)c1ccc(OCc2cc(C(=O)N(C)CCOc3ccc(C)cc3)no2)cc1,i,i,3.98µM,i
O=C1NC(=O)/C(=C/c2ccc(-c3ccc(F)cc3O)o2)S1,4.6µM,nt,nt,nt
COc1ccc(NC(=O)CSCC(=O)Nc2sccc2C#N)cc1,i,i,i,i
CCOC(=O)c1sc(-c2ccc(F)cc2)cc1N,i,i,11.2µM,i
O=C(COc1ccc2ccccc2c1)N1CCN(c2ccccc2)CC1,i,i,i,i
SMILES,Mito fusion yeast,B2AR arrestin,BRCA1 expr act,ERG Ets-DNA blk
COC(=O)c1cc2oc(C)cc2n1CC(=O)Nc1ccc(C(C)C)cc1,nt,nt,nt,i
CCN(c1ccccc1)c1nc2ccsc2c(=O)s1,i,i,i,i
COc1ccccc1C1CCN(Cc2cccc(C(=O)N3CCC(O)CC3)c2)CC1,i,i,i,i
Cc1ccc(-c2cc(C(=O)N/N=C/C=C/c3ccccc3)n[nH]2)s1,15.8µM,i,i,i
O=C(CSc1nc2ccsc2c(=O)n1-c1ccc(Br)cc1)NCc1ccc(Cl)cc1,nt,nt,i,i
CCOc1ccc(C(=O)Nc2cccc(NC(=O)c3ccc(C(C)(C)C)cc3)c2)cc1Br,nt,nt,nt,i
S=C1c2ccccc2CN1c1ccccc1,i,i,i,i
Cc1cccc(NC(=O)c2cc(-c3ccc4c(c3)OCCO4)on2)c1,nt,nt,i,i
COc1ccc(N2CCN(CC(=O)Nc3ccc(C)cc3Br)CC2)cc1,nt,nt,i,i
CCOC(=O)c1sc(N/N=C/c2cccc(C)c2)nc1C,i,i,2.8µM,i
Nc1nc(N)c2c(Oc3ccc(F)cc3)cccc2n1,nt,nt,i,nt
Cc1ccc2c(C(=O)CNc3nc(C)c(C)s3)c(C)[nH]c2c1,nt,nt,i,nt
COc1cccc(C2CC(=O)Nc3c2ccc(C)c3C)c1OC (stereo not drawn),nt,nt,i,i
CC1CCC/C(=N\Nc2ccc(Cl)c(C(=O)O)c2)C1 (stereo not drawn),i,i,5.01µM,i
COc1ccc(NC(=O)CCc2nc3cccnc3n2-c2ccccc2)cc1Cl,nt,nt,nt,i
COc1ccc(-c2nn(-c3ccccc3)cc2N)cc1,i,i,3.2µM,i
Nc1nc(NCc2ccc(Cl)cc2Cl)c2[nH]cnc2n1,nt,nt,i,nt
COc1ccc2nc(-c3ccccc3)[nH]c2c1,i,i,?,i
CC(C)N1CCC(=NNC(=O)c2cccs2)CC1,i,i,8.9µM,i
COc1ccc(CN(Cc2ccccc2)C(=O)c2ccncc2)cc1COc1ccc(NC(C)=O)cc1,nt,nt,i,nt
O=C(Nc1nnc(CC2=CCCCC2)s1)c1cccs1,i,i,6.31µM,i

# Bioassay records deposited in PubChem by National Center for Advancing Translational Sciences (NCATS).
